# Measured values as given in the supplement of paper PMC6555819.
# Assays:
# Test in all cases: PBM binding z-score (relative to random genomic background probes); higher = stronger binding; sequences stand for … in GC…GCGATTGACAGCGTAGAATGAAGG
# [1] = system: FXR:RXRa (NR concentration 270 nM, RXRa partner concentration 90 nM)
# In short: (§1)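 Custom Agilent 4×180K protein-binding microarrays carried double-stranded probes, each with a 34-nt variable region. These regions held direct-repeat seeds, single-nucleotide variants, half-site ablations and random human genomic background sequences. Ligand-free nuclear receptor dimers were incubated on the arrays for 1 h, antibodies against each partner (one per run) detected binding, and scanned fluorescence was regression-normalized. Binding z-scores take the random background probes as reference.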
# [2] = system: LXRa:RXRa (NR concentration 270 nM, RXRa partner concentration 90 nM)
# In short: as §1
# [3] = system: LXRa homodimer (NR concentration 270 nM)
# In short: as §1
# [4] = system: LXRb:RXRa (NR concentration 270 nM, RXRa partner concentration 90 nM)
# In short: as §1
# [5] = system: LXRb homodimer (NR concentration 270 nM)
# In short: as §1
# [6] = system: PPARa:RXRa (NR concentration 270 nM, RXRa partner concentration 90 nM)
# In short: as §1
# [7] = system: PPARg:RXRa (NR concentration 180 nM, RXRa partner concentration 90 nM)
# In short: as §1
# [8] = system: PPARg:RXRa 270nM:90nM, anti-RXR (NR concentration 270 nM, RXRa partner concentration 90 nM)
# In short: as §1
# [9] = system: PPARg:RXRa 30nM:10nM, anti-RXR (NR concentration 30 nM, RXRa partner concentration 10 nM)
# In short: as §1
# [10] = system: PPARg:RXRa 90nM:30nM, anti-RXR (NR concentration 90 nM, RXRa partner concentration 30 nM)
# In short: as §1
# [11] = system: PPARg:RXRa DBDmut IVT, anti-RXR (DBD mutation: RXRa K156A/R161A, NR concentration 270 nM, RXRa partner concentration 90 nM)
# In short: as §1
# [12] = system: PPARg:RXRa IVT, anti-PPARg (NR concentration 270 nM, RXRa partner concentration 90 nM)
# In short: as §1
# [13] = system: PPARg DBDmut:RXRa IVT, anti-PPARg (DBD mutation: PPARg1 K132A/R137A, NR concentration 270 nM, RXRa partner concentration 90 nM)
# In short: as §1
# [14] = system: PPARg DBDmut IVT, anti-PPARg (DBD mutation: PPARg1 K132A/R137A, NR concentration 270 nM)
# In short: as §1
# [15] = system: PPARg homodimer (NR concentration 180 nM)
# In short: as §1
# [16] = system: PXR:RXRa (NR concentration 270 nM, RXRa partner concentration 90 nM)
# In short: as §1
# [17] = system: PXR homodimer (NR concentration 270 nM)
# In short: as §1
# [18] = system: RARa:RXR (NR concentration 270 nM, RXRa partner concentration 90 nM)
# In short: as §1
# [19] = system: RARa homodimer (NR concentration 270 nM)
# In short: as §1
# [20] = system: RARb:RXRa (NR concentration 270 nM, RXRa partner concentration 90 nM)
# In short: as §1
Sequence,PBM binding z-score [1],PBM binding z-score [2],PBM binding z-score [3],PBM binding z-score [4],PBM binding z-score [5],PBM binding z-score [6],PBM binding z-score [7],PBM binding z-score [8],PBM binding z-score [9],PBM binding z-score [10],PBM binding z-score [11],PBM binding z-score [12],PBM binding z-score [13],PBM binding z-score [14],PBM binding z-score [15],PBM binding z-score [16],PBM binding z-score [17],PBM binding z-score [18],PBM binding z-score [19],PBM binding z-score [20]
GCTAGTAGATCAAGGTTAAGAAAGACTAAGCTAA,0.0668,0.637,-0.651,0.372,-0.999,1.46,1.22,2.22,0.524,1.57,1.22,0.943,-0.176,-0.411,-0.263,0.229,0.0369,0.542,0.169,0.561
GCTATTAGTTGAAAGGGCACCCGAATGATTCTCG,0.43,0.387,0.235,0.554,-0.128,2.14,2.65,4.3,2.41,3.99,0.791,0.951,-0.101,0.368,1.05,0.72,0.405,1.28,0.468,1.72
CCTTGCGGGTCACGAGGTTATAGCACGACGAGCG,6.38,4.25,0.382,3.71,-0.139,5.87,7.48,6.95,4.06,5.86,5.74,6.59,3.45,2.14,3.48,4.41,0.214,6.01,0.851,4.47
CCGACTGGGCCAAAGGTTACCATACTCAGTACGA,1.06,1.26,0.13,2,-0.974,5.39,10.7,9.42,9.58,10.6,3.77,5.5,0.219,-0.431,1.31,1.75,-0.189,3.1,0.224,2.22
GATACAGGGTCAAGCCCAGAGTACGCGTATTGAT,7.02,4.26,-0.0405,3.88,-0.376,5.68,6.04,5.82,2.34,4.41,3.47,4.08,0.821,-0.0259,2.23,3.87,0.125,4.85,0.476,4.53
AGAATGAGGTTATACGTAGAGCAGGGAAGAAAGT,2.07,1.8,-0.116,1.59,0.336,2.98,1.76,2.08,0.738,1.52,3.85,2.15,1.23,1.06,1.79,1.13,0.781,1.57,0.0508,1.51
ATCTCTAGGTATAGATAGTTCAGTGAATGCAAAT,0.0439,0.281,0.536,0.328,0.404,0.225,0.685,0.289,0.345,0.323,-0.0574,0.416,1.48,1.36,0.546,0.877,0.855,0.453,0.807,0.415
CGTCAAAGTTCAACGAAGGTAACGTAAAGCACGC,5.82,5.6,2.79,3.6,1.02,4.68,4.43,4.94,2.06,4.07,0.66,1.92,0.175,0.224,2.37,4.52,2.37,3.37,0.936,5.18
GGATATAGGTAATACAAGGTGAAAGTCCGATTGT,1.08,2.72,0.722,1.12,0.202,2.58,2.63,2.51,0.801,1.87,5.48,5.34,1.29,1.44,1.17,1.02,0.527,2.01,1.8,0.806
